Data from PubChem BioAssay.

Test: A549 cell viability effects, profiling panel, calcein-AM fluorescence, 48 h, basal (AID 1162); note: test concentration not given here
Conditions: higher = more signal

Compared with COCC(=C=CC[C@H](O)c1cccc(OCCO)c1)C[C@H](O)COCc1ccccc1, COC(=O)C1N=C(c2ccc(OCCCO)cc2)N(c2ccccc2)O1 (stereo unspecified) is higher in z-score: 0.276 for the first, 0.893 for the second.

First: C=CCOC(=O)[C@H]1[C@@H]2C(=O)O[C@@H](c3ccccc3)[C@@H](c3ccccc3)N2[C@@H](c2ccc(OCCOC(=O)[C@H]3C[C@H]4C(=O)N[C@@H](CCCCNC(C)=O)C(=O)N4[C@H]3c3cccc(OCCO)c3)cc2)[C@]12C(=O)Nc1ccc(I)cc12
Second: C=CCNC(=O)[C@H]1[C@@H]2C(=O)O[C@@H](c3ccccc3)[C@@H](c3ccccc3)N2[C@@H](c2ccc(OCCO)cc2)[C@]12C(=O)N(C(=O)OCCOC)c1ccc(C#Cc3ccc(OC)cc3)cc12
The z-score of the first is higher: 0.0973 for the first, -0.394 for the second.

First: Cc1c(NC(=O)/C(C#N)=C/c2ccccc2Cl)c(=O)n(-c2ccccc2)n1C
Second: C=C(C(=O)CC[C@@H](OC(=O)c1ccccc1-c1ccccc1C(=O)O)c1ccccc1OCCO)C(C)C
The z-score of the first is higher: 1.62 for the first, -0.0081 for the second.

First: COc1ccc([Si](C)(C)[C@@H]2[C@@H](CC(=O)N3Cc4ccccc4C[C@H]3CO)O[C@]3(C(=O)N(Cc4ccc(N5CCC5=O)cc4)c4ccccc43)[C@H]2C)cc1
Second: CN1C=C(C(=O)OCCS(C)(=O)=O)C(C(=O)OCCS(C)(=O)=O)=CC(c2ccc(CO)cc2)=CC1c1cccs1 (stereo unspecified)
The z-score of the first is lower: -0.167 for the first, 0.574 for the second.

First: C=C[C@@H](OC)[C@H](OC(=O)Nc1ccc(OC)cc1)c1ccc(OC)c(O)c1
Second: CCOC(=O)C1=CCC(c2ccco2)N(S(=O)(=O)c2ccc(C)cc2)C1 (stereo unspecified)
The z-score of the first is lower: -0.464 for the first, -0.373 for the second.

Molecule CC(C)N1CC=CC23O[C@@H]4/C=C\CCCOC(=O)C4[C@H]2C(=O)N(CCCCCCO)[C@@H]3C1=O (stereo partly specified) has a z-score of 1.46.
